# Assay outcomes deposited in PubChem BioAssay by several laboratories.
# HDAC3 inh: blocks human histone deacetylase 3 | inhibition, % at 8.3 µM | recombinant HDAC3, fluorogenic peptide/trypsin coupled, fluorescence | O15379 | 0.15% of 320,000 active; in the data active = inhibition above about 26%, passing the limit was not always enough; inconclusive = no clear call, values can overlap the other calls
# Yeast superoxide: yeast age-related superoxide inhibition as caloric restriction mimetic; 0.18% of 330,000 active; AID 2690; S. cerevisiae aged cells, superoxide DHE fluorescence; active compounds read low; superoxide response (% of plate mean), % at 10 µM;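 active = superoxide response under a set limit, about three screen SD below normal, cut at about 65% in these data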;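 note: yeast aged for seven days with compound at 30 °C before DHE staining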
# LANA-H2A inh: blocks KSHV LANA binding to histone H2A/H2B; cell-free LANA-H2A/H2B peptide, fluorescence polarization; 0.6% of 320,000 active; inhibition, % (no concentration beside the values); in the data active = inhibition mostly above about 10%, no sharp cut-off; inactive = mostly below about 6.7%
# HIF activator: HIF pathway transcriptional activation. U2OS HRE-luciferase reporter, luminescence; normalized: DMSO 0%, desferrioxamine 100%. activation, % at 7.5 µM (by protocol). 0.32% of 300,000 active;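 active = mean activation of at least 10% of the iron chelator positive control signal, with at least half of replicates also reaching 10%; inconclusive = mean and replicate majority disagree about reaching 10%; inactive = mean and most replicates under 10%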
# Hits are given with their value; – = inactive; ? = inconclusive; · = no result given; + = active, no number. Most compounds without a hit are left out; they make up all but 1.2% or so of the library.
SMILES,HDAC3 inh,Yeast superoxide,LANA-H2A inh,HIF activator
COc1cc(C(=O)NC2CCCC(C)C2C)ccc1OCC(=O)N1CCOCC1 (stereo unspecified),–,–,–,·
CCCCCCC(=O)N(O)C1CC(=O)N(Cc2ccccc2)C1=O (stereo unspecified),77.8,–,–,·
CCOc1ccc2[nH]c(C(=O)N/N=C/c3ccc(OC)cc3)cc2c1,–,–,–,–
CC(Sc1ncccn1)C(=O)NC1(C#N)CCCCC1 (stereo unspecified),–,–,18.0,·
COc1ccc(OCCN2CCN(C(=O)c3ccc(OC)cc3)CC2)cc1,–,–,14.1,–
CCCCCC(=O)N(O)C1CC(=O)N(c2ccccc2)C1=O (stereo unspecified),75.4,–,–,–
COc1cc(S(=O)(=O)Nc2c(C)cc(C)cc2C)ccc1Cl,–,–,–,–
CC(C)CCn1c(S(=O)(=O)O)nc2ccccc21,–,–,–,–
CCN(CC)c1ccc(/C=N/NC(=O)c2ccc3nc[nH]c3c2)c(O)c1,–,–,–,95.6
COc1cccc2c1nc(C)c1cc(C)oc12,–,–,–,–
O=C(N/N=C/c1coc2ccc(Cl)cc2c1=O)c1ccncc1,–,–,–,–
COc1cccc(CN(C)C(=S)Nc2ccc(C)c(C)c2)c1,–,–,–,–
CCOC(=O)NC1(C(F)(F)F)N=C(c2ccccc2)NC1=O (stereo unspecified),–,–,14,–
Cn1nc(-c2ccccc2)c2nc3ccccc3nc21,–,–,95.4,–
O=C(CN1CCN(S(=O)(=O)N2CCCCC2)CC1)Nc1ccc(Cl)c(Cl)c1,–,–,44.9,–
CC1(C)CNC(=O)CC(C)(C)N1,–,–,43.4,–
Cc1ccc(C(=O)O)cc1[N+](=O)[O-],–,–,–,·
CC(C)[C@H](NC(=O)NCCC1=CCCCC1)C(=O)O,–,–,–,–
O=C1OC(Nc2nc(-c3ccc(F)cc3)cs2)c2ccccc21 (stereo unspecified),–,–,–,–
O=C(c1ccc(Br)cc1)c1cc2ccc(O)cc2oc1=O,–,–,–,–
Cc1cc(Nc2ccccc2C(=O)O)n(-c2ccc([N+](=O)[O-])cc2)n1,–,–,–,–
O=[N+]([O-])c1ccc(O)c(/C=N/Nc2nn[nH]n2)c1,–,–,–,–
COc1ccc(CNc2ccc(N3CCOCC3)cc2)cc1,–,–,–,–
CCCC[C@@H]1C=C(C(=O)O)[C@H](c2ccc(Cl)cc2)N1S(=O)(=O)c1ccc(C)cc1,–,–,84.4,·
C[C@@H]1CN([C@H](C)CO)C(=O)c2cccc(NC(=O)NC3CCCCC3)c2O[C@@H]1CN(C)C(=O)Nc1ccc(C(F)(F)F)cc1,28.4,–,–,·
SMILES,HDAC3 inh,Yeast superoxide,LANA-H2A inh,HIF activator
CCOC(=O)C1CCN(C(=O)C2CCCN(c3ncnc4c3nc3n4CCCCC3)C2)CC1 (stereo unspecified),–,–,–,400.3
Oc1c(N=Nc2ccccn2)ccc2ccccc12,–,–,–,33.6
C=CCC[C@@H](Cc1ccc(F)cc1)C(=O)OCCNC(=O)[C@@H](CC=C)CC(=O)N[C@@H](CO)Cc1ccccc1,–,–,25.7,·
COCCn1c(-c2ccc(NC(C)=O)cc2)nc2c1c(=O)[nH]c(=O)n2CC(C)C,–,–,13,–
N#CC/C(N)=N/Nc1nc2ccccc2nc1Cc1ccccc1,–,–,–,–
O=C(NNC(=O)c1ccccc1O)c1cc2ccccc2o1,–,–,–,–
O=C(Cc1cccs1)Nc1cccc(C(=O)Nc2ccc(C(=O)O)cc2)c1,–,–,50.6,–
Clc1ccc(-c2ccnc(-n3cccc3)n2)s1,–,–,29.6,–
COc1ccc(C(=O)N/N=C/c2ccccn2)cc1OC,–,–,–,–
C[C@H](NC(N)=O)C(=O)OCC(=O)NCc1cccs1,–,–,–,–
Cc1ccc(-c2nn3c(-c4ccco4)nnc3c3ccccc23)cc1S(=O)(=O)NCC1CCCO1 (stereo unspecified),–,–,–,–
COc1ccc(CNC(=O)COC(=O)C(CCSC)NC(=O)c2ccco2)cc1OC (stereo unspecified),–,–,117.5,·
O=C(N/N=C/c1cc(Br)ccc1O)C(c1ccncc1)N1CCOCC1 (stereo unspecified),–,–,–,12.2
Cc1cccc2cc(CN(Cc3cccs3)C(=S)NCC3CCCO3)c(=O)[nH]c12 (stereo unspecified),–,–,–,–
CC(C)(C)c1csc(NNC(=O)c2ccc(Br)cc2)n1,–,–,–,11.5
Cc1ccc(C)c(S(=O)(=O)Nc2ccc(C(=O)NCC(c3ccco3)N(C)C)cc2)c1 (stereo unspecified),–,–,–,–
O=C(CSc1nnc(NC(=O)c2c(F)cccc2Cl)s1)Nc1ccccc1F,–,–,–,–
CCCC(C)c1nnc(NC(=O)CCS(=O)(=O)Cc2ccccc2)s1 (stereo unspecified),–,–,–,–
COc1ccc(S(=O)(=O)N(C)C[C@H]2Oc3c(NC(=O)Nc4ccc(C(F)(F)F)cc4)cccc3C(=O)N([C@H](C)CO)C[C@@H]2C)cc1,32.3,–,–,·
CC(=O)Nc1ccc(NC(=O)COc2cccc3c2OC(C)(C)C3)cc1,–,–,–,–
Cc1cc(NC(=S)NC(=O)c2ccco2)c2ccccc2n1,–,–,16.6,–
C=C(C)CNC(=O)c1ccc2nc(Cc3ccc(OC)cc3)oc2c1,–,–,–,10.6
CC1(C)CNC(=O)c2sc(NC(=O)c3ccccc3)nc2C1,–,–,18,–
O=[N+]([O-])c1cccc(/C=C/c2ccc3cccc(O)c3n2)c1,–,–,–,13.3
Cc1ccc(S(=O)(=O)N2CCN(C(C)C(=O)NCC(C)c3ccccc3)CC2)cc1 (stereo unspecified),–,–,–,·
SMILES,HDAC3 inh,Yeast superoxide,LANA-H2A inh,HIF activator
CCOc1ccc(NC(=O)CCN2C(=O)C3CCCCC3C2=O)cc1OCC (stereo unspecified),–,–,–,–
CCOC(=O)C1(C)NC(c2ccc(OC)cc2OC)C2C(=O)N(CC)C(=O)C21 (stereo unspecified),–,–,–,527.9
CC(C)c1ccc(/C=C/C(=O)NC(=S)NN2CCOCC2)cc1,–,–,–,·
NNc1ccc(Cl)c(C(=O)O)c1,–,–,63.1,–
COc1ccc(S(=O)(=O)N2CCC(Cc3ccccc3)CC2)cc1NC(C)=O,–,–,–,–
COc1cccc(/C=N/NC(=S)Nc2cccc(S(=O)(=O)N(C)C)c2)c1,–,–,–,–
COc1cc(NC(=S)N2CCN(C)CC2)cc(OC)c1,–,–,9.7,–
COc1ccc(/C=C2\SC(N)=NC2=O)cc1,–,–,–,–
O=C(CS(=O)c1ccc(F)cc1)Nc1ccccc1Cl (stereo unspecified),–,–,13.4,–
CSCCC(C(=O)OC1CCOC1=O)N1C(=O)c2ccccc2C1=O (stereo unspecified),–,–,–,–
COc1ccc(CNC(=S)N/N=C/c2ccc(O)c(OC)c2)cc1,?,–,–,20.5
O=C(c1cc2ncc(CCCl)cn2n1)N1CCCCCC1,–,–,–,–
Cc1ccc(Cc2c(C)nc3nc(SCC(=O)NCCCN4CCCCCC4)nn3c2C)cc1,33,–,–,–
CCOc1ccc(-c2c(C(=O)N/N=C/c3cccc(Br)c3)nnn2-c2nonc2N)cc1,–,–,20,–
O=C(O)c1ccccc1C1=Nc2ccc(O)cc2Oc2cc(O)ccc21,–,–,17,–
COc1ccccc1CCC(=O)Nc1cc(S(=O)(=O)N2CCOCC2)ccc1N1CCCC1,–,–,–,–
Cn1c(SCC(=O)Nc2ccc(C(N)=O)cc2)nnc1-c1cccs1,–,–,15.5,–
